Results reported in PubChem BioAssay AID434970 (Sanford-Burnham Center for Chemical Genomics, 2010).
About 310 (2.8%) of roughly 11,000 compounds were called active. Cut-off read from the data, not from the text of the source: active = activity change below about -85%; inactive = the rest. For the sample, actives were picked, then their nearest neighbours and some compounds at random.

test system: intestinal alkaline phosphatase [Mus musculus]; assay: mouse intestinal phosphatase enzyme activation – biochemical, luminescence, single concentration, confirmation (AID 434970); conditions: purified mouse IAP, CDP-Star luminescence, 30 min, at 10 µM; activation factor: measured here: IAP activation factor, stronger effect = higher value; activity change, negative = activation: stronger effect = lower value

Row | Compound | activation factor | activity change, negative = activation
1 | COc1ccc2c(CC(=O)OCC(=O)N3CCc4ccccc43)coc2c1 | 0.935 | 6.5% (inactive)
2 | CCc1ccc(NC(=S)NC2CC3CCCC(C2)N3Cc2ccccc2)cc1 (configuration not stated) | 2.7 | -170% (active)
3 | CC(=O)Nc1ccc(-n2cnnn2)cc1 | 1.04 | -3.5% (inactive)
4 | O=C(Nc1ccc(F)c(Cl)c1)C1CC(=O)n2c(nc3ccccc32)N1 (configuration not stated) | 2.42 | -142% (active)
5 | S=C(NCc1ccccc1)NCc1ccc(CNC(=S)NCc2ccccc2)cc1 | 1.39 | -39.4% (inactive)
6 | COc1ccc(-c2nnc(SCC(=O)N3CCOCC3)n2C)cc1OC | 1.07 | -7.45% (inactive)
7 | CCOc1ccc(NC(=O)CS(=O)CC(=O)NC2CCCc3ccccc32)cc1 (configuration not stated) | 1 | -0.45% (inactive)
8 | COc1ccc(Cc2nn[nH]n2)cc1 | 1.18 | -17.9% (inactive)
9 | Cc1noc(C)c1S(=O)(=O)Nc1ccc(C(=O)NC2CCCCCC2)cc1 | 1.07 | -7.15% (inactive)
10 | Cc1ccc(C)c(CN2CCC(CNC(=O)Nc3ccc(Cl)cc3)CC2)c1 | 2.23 | -123% (active)
11 | CCN(C1CCCCC1)S(=O)(=O)c1cc(C)ccc1OC | 1.04 | -4.35% (inactive)
12 | Cc1onc(-c2ccccc2)c1C(=O)Nc1nc2c(s1)C(=O)CC(C)(C)C2 | 0.877 | 12.2% (inactive)
13 | c1ccc(-c2cc3c(NCC4COc5ccccc5O4)ncnc3s2)cc1 (configuration not stated) | 1.97 | -97.1% (active)
14 | S=C(NCCc1ccc(Cl)cc1)Nc1ccc(Cl)cc1Cl | 1.36 | -36.1% (inactive)
15 | CCCCNC(=O)C1CCN(C/C(C)=C/c2ccccc2)CC1 | 1.02 | -1.8% (inactive)
16 | COc1ccc(CNC(=S)Nc2ccc(F)c(Cl)c2)cc1OC | 1.56 | -56.2% (inactive)
17 | Cc1cccc(C2=NN(c3ccccc3)[C@H](CO)[C@H]2c2ccc(Cl)cc2)c1 | 1.89 | -89.3% (inactive)
18 | COc1ccc(C2/C=C\CN(S(=O)(=O)c3ccc(C)cc3)CC(=O)N2Cc2cccc(F)c2)cc1 (configuration not stated) | 1.08 | -8% (inactive)
19 | CCOc1ccc(CC(=O)OCN2C(=O)c3ccccc3C2=O)cc1 | 0.926 | 7.35% (inactive)
20 | COc1cccc(NC(=O)Nc2ccc3c(c2)CCC3)c1 | 2.9 | -190% (active)
21 | COc1cc2sc(-c3ccccc3OC)c(-c3ccc(OCCN4CCOCC4)cc3)c2cc1OC | 1 | -0.3% (inactive)

Row | Compound | activation factor | activity change, negative = activation
22 | Clc1ccc(-n2nnnc2-c2cnc(-c3ccncc3)nc2-c2cccs2)cc1 | 0.877 | 12.4% (inactive)
23 | Cc1ccc(Cl)cc1NC(=S)NCCCSC1CCCCC1 | 1.29 | -28.8% (inactive)
24 | CC(C)CCNC(=O)COc1ccc2c(c1)C(=O)CC(C)(C)O2 | 1 | -0.15% (inactive)
25 | CC(NC(=O)C1CCC1)c1ccccc1 (configuration not stated) | 1.12 | -11.9% (inactive)
26 | COc1ccc2c(C)c(C(=O)O)oc2c1 | 0.933 | 6.65% (inactive)
27 | Brc1ccc(-c2cnc(-c3cccs3)o2)cc1 | 0.944 | 5.65% (inactive)
28 | COc1cc(-c2nnc(COC(=O)CSc3cc(C)c4ccccc4n3)o2)cc(OC)c1OC | 0.99 | 0.95% (inactive)
29 | COCCn1c(Sc2ccccc2)nc2c1c(=O)[nH]c(=O)n2C | 1.07 | -6.95% (inactive)
30 | N#CCc1ccc(NC(=O)Nc2cccc(Cl)c2)cc1 | 1.88 | -87.6% (inactive)
31 | COc1cccc(NC(=O)NCCCCc2ccccc2)c1 | 2.16 | -116% (active)
32 | CC(C)(C)c1ccc(NC(=O)Nc2ccc(F)cc2)cc1 | 1.65 | -65.3% (inactive)
33 | CCn1c(CNc2nc3ccccc3n2C(C)C)nc2ccccc21 | 1.97 | -97.3% (active)
34 | N#C/C(=C/c1ccco1)C(N)=S | 0.434 | 56.5% (inactive)
35 | COc1cc(NC(=S)NCCC(c2ccccc2)c2ccccc2)cc(OC)c1 | 3.28 | -228% (active)
36 | O=C(Nc1cccn(Cc2ccccc2)c1=O)NC1CCCCC1 | 0.945 | 5.5% (inactive)
37 | COC(=O)Nc1ccc2c(c1)OCO2 | 0.903 | 9.6% (inactive)
38 | CCOC(=O)C1=CN(CC)S(=O)(=O)NC1c1ccc(F)c(Cl)c1 (configuration not stated) | 1.1 | -9.6% (inactive)
39 | Cc1cc(C)cc(NC(=O)NCC2CCN(Cc3cc(C)ccc3C)CC2)c1 | 2.32 | -132% (active)
40 | Cc1ccc(NC(=O)C2CC(=O)NC(N3CCc4ccccc43)=N2)cc1 (configuration not stated) | 0.947 | 5.35% (inactive)
41 | O=C(CCc1nc2ccccc2c(=O)[nH]1)NC1CCN(Cc2ccccc2)CC1 | 0.905 | 9.55% (inactive)
